High-throughput results: PubChem, National Center for Advancing Translational Sciences (NCATS)
IL-1B inflam inh = qHTS for Inhibitors of Inflammasome Signaling: IL-1-beta AlphaLISA Primary Screen; activity change, % at 57.5 µM; actives 4.7% (n = 360,000); THP-1 LPS/ATP IL-1B secretion, AlphaLISA, 16 h; stronger effect = lower value; in the data active = activity change below about -50%; inconclusive = mostly about -30% to -49%
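Secreted IL-1B measured by AlphaLISA bead assay after 16 h compound exposure of THP-1 cells; compounds (final up to 57.5 uM) added 1 h before LPS (250 ng/mL) and ATP (1.25 mM) stimulation; lower signal means less secretion.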
TDP1 cell CPT = qHTS for Inhibitors of human tyrosyl-DNA phosphodiesterase 1 (TDP1): qHTS in cells in presence of CPT; actives 12% (n = 420,000); chicken DT40 Tdp1-/-;hTDP1 cells + 20 nM CPT, ATP luminescence, 48 h; Potency, µM (top dose mostly 46.2 µM), for inactives: top-dose activity change, negative = growth inhibition, hits mostly inhibitors; note: potency is the fitted concentration of half-maximal effect; nearly all actives have a fitted effect of over 55% in size
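Chicken DT40 Tdp1-/- cells complemented with human TDP1, 400 cells/well, exposed to compounds plus 20 nM camptothecin for at least 48 h at 37 C; viability read as ATP content by CellTiter-Glo luminescence.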
TDP1 cell noCPT = qHTS for Inhibitors of human tyrosyl-DNA phosphodiesterase 1 (TDP1): qHTS in cells in absence of CPT; DT40 Tdp1-/- hTDP1 cells, no CPT, ATP luminescence, 48 h; Potency, µM (highest dose often 46.2 µM), for the others: top-dose activity change, negative = growth inhibition, most hits filed as inhibitors; actives 15% (n = 420,000); note: potency is the fitted concentration of half-maximal effect; nearly all actives have a fitted effect of over 55% in size
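Stably hTDP1-transfected Tdp1-null chicken DT40 cells were treated with library compounds minus camptothecin and grown for at least 48 hr at 37 °C, after which cellular ATP was quantified by luminescence.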
HT1080 IDH1KD tx = qHTS for induction of synthetic lethality in tumor cells producing 2HG: qHTS for the HT-1080-IDH1KD cell line; Potency, µM (top dose mostly 46.1 µM), without a hit: at the highest dose activity, negative = toxicity, hits mostly cytotoxic; actives 2% (n = 360,000); HT-1080 IDH1 knockdown viability, ATP luminescence, 48 h;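 note: potency is the fitted concentration of half-maximal effect; 0% = DMSO wells and -100% = cell-free medium wells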
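After a 2 h attachment period, IDH1KD HT-1080 cells took pin-transferred compound for 48 h at 37 °C; ATP-based luminescence after 10 min room-temperature reagent incubation reported viability.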
HT1080NT lethal = qHTS for induction of synthetic lethality in tumor cells producing 2HG: qHTS for the HT-1080-NT fibrosarcoma cell line; HT-1080-NT fibrosarcoma viability, CellTiter-Glo ATP luminescence, 48 h; Potency, µM (highest dose often 46.1 µM), for the others: top-dose activity, negative = less viability, actives largely listed as cytotoxic; actives 1.6% (n = 360,000); AID 686970, 2013;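 note: NT is the 2HG producing partner of a matched IDH1 knockdown line; potency is the fitted concentration of half-maximal effect; 0% = DMSO-treated cells and -100% = media-only wells without cells; nearly all actives have a fitted effect of over 55% in size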
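HT-1080-NT; 750 cells/well; 5% FBS RPMI; 48 h compound, 37 degrees C; CellTiter-Glo luminescence; curve fitting and curve-class assignment.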
The depositor's hits bear a star; ? = inconclusive; . = no result shown; [ ] = another dose, or the depositor's remark. This is a sample that favours compounds with a hit; in the whole collection about 19% have one here. Unless noted, calls come from the whole dose curve; as a rule, active = well fitted curve in the direction sought with a large enough effect; inconclusive = small, poorly fitted or top-dose-only effect, or another doubt; inactive = no such curve, though single readings can be large; an effect the other way counts as inactive or inconclusive. Unless noted, % is set by controls: 0 for no effect and ±100 for the full control effect.

SMILES	IL-1B inflam inh	TDP1 cell CPT	TDP1 cell noCPT	HT1080 IDH1KD tx	HT1080NT lethal
Cc1cc(N2C(=O)C(O)=C(C(=O)c3ccc(C)o3)C2c2cccc(Oc3ccccc3)c2)no1 (stereo not drawn)	5	?	23µM*	4%	1%
CC(C)(C)c1ccc(NC(=O)Cn2cnc3cc([N+](=O)[O-])ccc3c2=O)cc1	40	?	?	-16%	-3%
CCCCC1=CC2=CC(=O)C(C)(OC(=O)CC)C(=O)C2=CN1Cc1ccc2c(c1)OCO2 (stereo not drawn)	35	?	15µM*	1%	-26%
COc1ccc(CNC(=O)Cc2c(C)c3c(cc(C)c4c(C)c(C)oc43)oc2=O)cc1OC	.	-1%	-16%	.	.
N#Cc1cc2c(cc1NC(=O)CCn1cnnn1)OCO2	15	-3%	10%	0%	8%
COCOCCn1cc(CN2CCS(=O)(=O)N(Cc3ccc(-c4ccc(Cl)nc4)cc3)C(CC(C)C)C2=O)nn1 (stereo not drawn)	-7	?	?	2%	-26%
O=C(N/N=C/c1cccnc1)c1ccccc1OCc1cccc(Br)c1	-26	?	?	3%	10%
CCOc1cccc(C2C(C(=O)c3ccc(C)o3)=C(O)C(=O)N2c2nnc(C)s2)c1 (stereo not drawn)	-5	-2%	-19%	10%	16%
CCOc1ccc2nc(N3CCN(C(=O)CS(=O)(=O)c4ccc(F)cc4)CC3)sc2c1	.	15µM*	16µM*	.	.
O=C(COC(=O)Cc1n[nH]c(=O)c2ccccc12)NNC(=O)c1ccc(Cl)cc1	12	21µM*	23µM*	-17%	-11%
COc1ccccc1NS(=O)(=O)c1cc(C(=O)NCC(c2ccc(F)cc2)N2CCOCC2)ccc1C (stereo not drawn)	-9	?	?	-5%	-2%
Cc1cccc(NC(=O)CSc2cn(CC(=O)N3CCCCCC3)c3ccccc23)c1	.	-6%	-29%	.	.
Fc1c(CSC(=S)N2CCOCC2)cccc1CSC(=S)N1CCOCC1	-3	?	?	2%	2%
CC(Sc1ccc([N+](=O)[O-])cn1)C(=O)Nc1nccs1 (stereo not drawn)	13	-11%	18%	-6%	-7%
CCc1nc(OCc2ccccc2)c2sc3nc4c(cc3c2n1)COC(C)(C)C4	-8	29µM*	?	7%	14%
COc1ccc(C)cc1NC(=O)Cn1cc(S(=O)(=O)N2CCC(C)CC2)c2ccccc2c1=O	.	-20%	?	.	.
Oc1ccccc1C1=NN(c2ccccc2)C(c2ccc(F)cc2)C1 (stereo not drawn)	-7	-16%	?	-6%	-9%
Cc1cccc(C)c1NC(=O)C1(C)CSCC(=O)N1Cc1cccc(F)c1 (stereo not drawn)	-20	13%	-14%	0%	-8%
COc1cc(CCNC2=CC(=O)c3ncccc3C2=O)ccc1O	-71*	4.6µM*	5.8µM*	15µM*	?
COc1cccc(C(N)c2nc(-c3csc4ccccc34)cs2)c1 (stereo not drawn)	74	3.7µM*	2.9µM*	?	?
Cc1ccc(S(=O)(=O)CCC(=O)N2CCN(c3ccc(Cl)cc3)CC2)cc1	0	13µM*	21µM*	-25%	2%[9.24 µM]
Cc1ccc(C)c(S(=O)(=O)N2CCN(C(=O)CCNS(=O)(=O)c3ccc(C)c(C)c3)CC2)c1	-5	?	18µM*	-25%	-9%
COc1ccc2cc3cc(C(=O)NCCc4ccccc4)sc3nc2c1Cl	.	12µM*	16µM*	.	.
